Each structure is given as a SMILES string. Values without a mark were called inactive.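 The calls were made as follows, unless noted: active = inhibition over a set limit, the all-compound mean plus 3 SD, in both replicate runs; inconclusive = over that limit in just one replicate run; inactive = at or under that limit in both runs.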

The first assay is described as follows: RAM pathway blockade in budding yeast – dse1pr::URA3 reporter, 5-FOA selection, pilot screen (AID 869).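 Also: 0% = DMSO wells with no growth and 100% = 10 µM 1-NA-PP1 with full growth; RAM network block rescues cells from 5-FOA so hits raise OD615 growth.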 The following applies: S. cerevisiae dse1pr::URA3 5-FOA growth, OD615, 2 d; at 10 µM; hits give high values; strain carries analog-sensitive mutant Cbk1 kinase.
In general, inhibition refers to the change of the read-out against control, counted positive when it falls. On to `CCOC(=O)N1CCC(NC(=O)c2csc3c2CCCC3)CC1`, for which the inhibition was 1.29%.

For the compound `CC1CCCCN1C(=O)c1ccccc1NC(=O)c1ccco1` (stereo not drawn), the inhibition was 2.17%.

In the case of `CCOC(=O)N1CCN(C(=O)CSc2nnc(-c3ccc(C(C)(C)C)cc3)o2)CC1`, the inhibition was 0.505%.

For the compound `O=C(CN1C(=O)CSc2ncccc21)N1CCOCC1`, the inhibition is -0.115%.

`CN(C)S(=O)(=O)c1ccc(C(=O)Nc2nc(-c3cccs3)cs2)cc1`: the inhibition is 4.17%.

Take `CN(C)C=NC(=O)/C(C#N)=C1\CCc2ccccc2N1`: the inhibition is 0.705%.

As to `COc1cc2c(c(O)c1OC)C(=O)C(OC)CCC2` (stereo not drawn), the inhibition is 0.275%.

For `COc1cc(NC(=O)c2cc3c(=O)n(C)c4ccccc4c3n2C)cc(OC)c1OC`, the inhibition was 3.3%.

Turning to `Cc1ccc(S(=O)(=O)/N=C/c2ccco2)cc1`, the inhibition was 0.625%.

In the case of `C=CCc1c(C)nc(SC)nc1Nc1ccc(C(C)=O)cc1`, the inhibition was 1.53%.

With `O=C(O)CCCCCN1C(=O)C(=O)/C(=C(/O)c2ccccc2)C1c1ccccc1` (stereo not drawn), the inhibition was 3.47%.

On to `CCOC(=O)N1CCN(C(=O)c2cnn3ccccc23)CC1`, for which the inhibition is 4.82%.

In the case of `Brc1cccc(-c2nnc3sc(CNCc4ccco4)cn23)c1`, the inhibition is 1.97%.

`O=C(Nc1ccccc1)OCC1CCCN2CCCCC12` (stereo not drawn): the inhibition is 0.69%.

`O=C(NCc1ccco1)c1ccc(S(=O)(=O)c2cccc(S(=O)(=O)N3CCOCC3)c2)cc1`: the inhibition was 1.19%.

With `CC1Cc2nc(SCC(=O)NCc3ccco3)n(-c3ccccc3)c(=O)c2S1` (stereo not drawn), the inhibition is 0.405%.

Consider `CCc1ccc2[nH]cc(C(=O)OCCOC)c(=O)c2c1`, for which the inhibition was 1.91%.

As to `CC1CCc2c(sc3ncnc(NCCN4CCOCC4)c23)C1` (stereo not drawn), the inhibition is 1.02%.

As for `O=C(c1cc(-c2ccccc2O)on1)N1CCCC1`, the inhibition was 3.37%.

With `Cc1ccc(-c2nc(NC(=O)CSc3nnc4scc(-c5ccccc5)n34)ns2)cc1`, the inhibition is 2.42%.

As to `COCCNC(=O)CS(=O)(=O)Cc1nc(-c2ccc(C)cc2)oc1C`, the inhibition was -0.325%.

On to `CCOc1cccc(C2c3c(oc4cc(C)c(C)cc4c3=O)C(=O)N2CCCN(C)C)c1` (stereo not drawn), for which the inhibition was 1.8%.

Consider `COc1ccc(-c2nc(C#N)c(NC(C)C)o2)cc1`, for which the inhibition is 2.67%.

Regarding `O=C1CSC(c2nn(-c3ccccc3)cc2-c2cc3ccccc3oc2=O)N1Cc1ccco1` (stereo not drawn), the inhibition is 2.16%.

Regarding `O=C(NCCC1=CCCCC1)c1ccc2c(=O)n3c(nc2c1)CCCCC3`, the inhibition was -0.66%.

`O=C(Cn1c(=O)oc2cc(S(=O)(=O)N3CCCC3)ccc21)N1CCN(c2ccccn2)CC1`: the inhibition is 2.1%.

Consider `Cc1onc(-c2c(F)cccc2Cl)c1C(=O)OCC(=O)Nc1c(C)n(C)n(-c2ccccc2)c1=O`, for which the inhibition was 0.92%.

As for `COCCNC(=O)CN1C(=O)CSc2cc(S(=O)(=O)N3CCCCCC3)ccc21`, the inhibition was 2.73%.

`O=C(O)c1ccccc1C(=O)c1cccs1`: the inhibition is 0.54%.

Consider `CCCC(=O)Nc1ccccc1-c1nnc(SC)[nH]c1=O`, for which the inhibition was 1.06%.

With `COCCNC(=O)CN1C(=O)COc2ccc(Cl)cc21`, the inhibition was 1.12%.

For the compound `O=C(NCCC1=CCCCC1)C1CCN(c2nnc(-n3cccc3)s2)CC1`, the inhibition was 2.42%.

Take `COc1ccc(C2C(C(=O)Nc3ccccn3)=C(C)Nc3ncnn32)c(OC)c1` (stereo not drawn): the inhibition is 2.48%.

Take `Cc1cc(C)c2c(n1)SCC(=O)N2CC(=O)NCCC1=CCCCC1`: the inhibition is 0.52%.

Take `COCCNC(=O)C1CCN(S(=O)(=O)c2ccccc2)CC1`: the inhibition is -0.045%.

In the case of `NC(=O)c1ccsc1NC(=O)C1CCCCC1`, the inhibition is 0.965%.

With `CCOc1ccc(-c2nc(C#N)c(N3CCN(Cc4ccccc4)CC3)o2)cc1`, the inhibition was -0.36%.

With `CCOC(=O)C1=C(C)NC(=O)NC1c1ccc(N(CC)CC)cc1` (stereo not drawn), the inhibition was 1.44%.

For the compound `N#CC1=C(N)OC2=C(C(=O)CCC2)C1c1ccsc1` (stereo not drawn), the inhibition was 1.52%.

Another assay is described as follows: RAM signaling pathway blockade in yeast – S. cerevisiae, Pdr1DBD-CYC8 efflux-inhibited sensitized strain, primary screen (AID 1298;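 active = RAM network inhibition above 8.4% in each of two replicates, 3 SD over the compound average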;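 also: 0% = DMSO untreated cells without growth and 100% = 10 µM 1-NA-PP1 full growth; higher means more yeast growth rescued from 5-FOA killing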). Particulars: S. cerevisiae cbk1-as DSE1-URA3 strain, 5-FOA growth OD615, 2 d; at 50 µM; hits give high values.
On to `CCOC(=O)N1CCC(NC(=O)c2csc3c2CCCC3)CC1`, for which the RAM network inhibition was 3.9%.

As for `CC1CCCCN1C(=O)c1ccccc1NC(=O)c1ccco1` (stereo not drawn), the RAM network inhibition was 1.7%.

On to `CCOC(=O)N1CCN(C(=O)CSc2nnc(-c3ccc(C(C)(C)C)cc3)o2)CC1`, for which the RAM network inhibition is 1.1%.

As for `O=C(CN1C(=O)CSc2ncccc21)N1CCOCC1`, the RAM network inhibition is 7.38%.

On to `CN(C)S(=O)(=O)c1ccc(C(=O)Nc2nc(-c3cccs3)cs2)cc1`, for which the RAM network inhibition is 5.01%.

Take `CN(C)C=NC(=O)/C(C#N)=C1\CCc2ccccc2N1`: the RAM network inhibition is 6.77%.

Turning to `COc1cc2c(c(O)c1OC)C(=O)C(OC)CCC2` (stereo not drawn), the RAM network inhibition was -0.62%.

For `COc1cc(NC(=O)c2cc3c(=O)n(C)c4ccccc4c3n2C)cc(OC)c1OC`, the RAM network inhibition was 5.77%.

On to `Cc1ccc(S(=O)(=O)/N=C/c2ccco2)cc1`, for which the RAM network inhibition is 6.25%.

`C=CCc1c(C)nc(SC)nc1Nc1ccc(C(C)=O)cc1`: the RAM network inhibition was 6.87%.

For the compound `O=C(O)CCCCCN1C(=O)C(=O)/C(=C(/O)c2ccccc2)C1c1ccccc1` (stereo not drawn), the RAM network inhibition is 2.1%.

`CCOC(=O)N1CCN(C(=O)c2cnn3ccccc23)CC1`: the RAM network inhibition is -1.68%.

For the compound `Brc1cccc(-c2nnc3sc(CNCc4ccco4)cn23)c1`, the RAM network inhibition is 8.75%.

Take `O=C(Nc1ccccc1)OCC1CCCN2CCCCC12` (stereo not drawn): the RAM network inhibition is 3.65%.

In the case of `O=C(NCc1ccco1)c1ccc(S(=O)(=O)c2cccc(S(=O)(=O)N3CCOCC3)c2)cc1`, the RAM network inhibition is 3.8%.

Take `CC1Cc2nc(SCC(=O)NCc3ccco3)n(-c3ccccc3)c(=O)c2S1` (stereo not drawn): the RAM network inhibition is 6.31%.

On to `CCc1ccc2[nH]cc(C(=O)OCCOC)c(=O)c2c1`, for which the RAM network inhibition is 1.6%.

On to `CC1CCc2c(sc3ncnc(NCCN4CCOCC4)c23)C1` (stereo not drawn), for which the RAM network inhibition was 5.28%.

For `O=C(c1cc(-c2ccccc2O)on1)N1CCCC1`, the RAM network inhibition is 6.42%.

On to `Cc1ccc(-c2nc(NC(=O)CSc3nnc4scc(-c5ccccc5)n34)ns2)cc1`, for which the RAM network inhibition is 5.6%.

`COCCNC(=O)CS(=O)(=O)Cc1nc(-c2ccc(C)cc2)oc1C`: the RAM network inhibition was 3.68%.

On to `CCOc1cccc(C2c3c(oc4cc(C)c(C)cc4c3=O)C(=O)N2CCCN(C)C)c1` (stereo not drawn), for which the RAM network inhibition was 2.55%.

Take `COc1ccc(-c2nc(C#N)c(NC(C)C)o2)cc1`: the RAM network inhibition was 3.99%.

As for `O=C1CSC(c2nn(-c3ccccc3)cc2-c2cc3ccccc3oc2=O)N1Cc1ccco1` (stereo not drawn), the RAM network inhibition is 2.95%.

`O=C(NCCC1=CCCCC1)c1ccc2c(=O)n3c(nc2c1)CCCCC3`: the RAM network inhibition is 0.26%.

Consider `O=C(Cn1c(=O)oc2cc(S(=O)(=O)N3CCCC3)ccc21)N1CCN(c2ccccn2)CC1`, for which the RAM network inhibition was 6.22%.

In the case of `Cc1onc(-c2c(F)cccc2Cl)c1C(=O)OCC(=O)Nc1c(C)n(C)n(-c2ccccc2)c1=O`, the RAM network inhibition is 1.78%.

For `COCCNC(=O)CN1C(=O)CSc2cc(S(=O)(=O)N3CCCCCC3)ccc21`, the RAM network inhibition is -0.32%.

In the case of `O=C(O)c1ccccc1C(=O)c1cccs1`, the RAM network inhibition is 1.05%.

With `CCCC(=O)Nc1ccccc1-c1nnc(SC)[nH]c1=O`, the RAM network inhibition was 1.27%.

Take `COCCNC(=O)CN1C(=O)COc2ccc(Cl)cc21`: the RAM network inhibition was 5.23%.

Take `O=C(NCCC1=CCCCC1)C1CCN(c2nnc(-n3cccc3)s2)CC1`: the RAM network inhibition is 1.13%.

In the case of `COc1ccc(C2C(C(=O)Nc3ccccn3)=C(C)Nc3ncnn32)c(OC)c1` (stereo not drawn), the RAM network inhibition is 7.85%.

For the compound `Cc1cc(C)c2c(n1)SCC(=O)N2CC(=O)NCCC1=CCCCC1`, the RAM network inhibition is 2.59%.

`COCCNC(=O)C1CCN(S(=O)(=O)c2ccccc2)CC1`: the RAM network inhibition is 2.93%.

Regarding `NC(=O)c1ccsc1NC(=O)C1CCCCC1`, the RAM network inhibition is 0.22%.

As for `CCOc1ccc(-c2nc(C#N)c(N3CCN(Cc4ccccc4)CC3)o2)cc1`, the RAM network inhibition is 3.33%.

As for `CCOC(=O)C1=C(C)NC(=O)NC1c1ccc(N(CC)CC)cc1` (stereo not drawn), the RAM network inhibition was 1.67%.

With `N#CC1=C(N)OC2=C(C(=O)CCC2)C1c1ccsc1` (stereo not drawn), the RAM network inhibition is 4.01%.

The values above are taken from PubChem BioAssay.
